High-throughput results deposited in PubChem by National Center for Advancing Translational Sciences (NCATS).
This is a sample that favours compounds with a hit; in the whole collection about 19% have one here.
Shiga inhibitor = blocks Shiga toxin action in Vero cells | 9.2% of 290,000 active | inhibition, % at 38.7 µM | AID 2315 | Vero cells, Shiga toxin protein synthesis inhibition reporter; in the data active = inhibition mostly above about 28%, no sharp cut-off; inactive = mostly below about 43%
Pf growth 48h = inhibits P. falciparum growth in the first generation, 48 h. P. falciparum luciferase growth in erythrocytes, 48 h. Potency, µM (titrated, usually from 28.7 µM), hits mostly inhibitors. 5.9% of 310,000 active. AID 504832
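First compound was added to culture medium, then infected red cells at 0.1% parasitemia and 2% hematocrit (final). After incubation at 37 C under 5% CO2, luciferase detection reagent was dispensed and light output recorded.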
Lassa entry inh = Lassa virus entry inhibition; 1.2% of 300,000 active; Lassa virus pseudotype entry inhibition, cell reporter; Potency, µM (titrated, usually from 37.9 µM), most hits filed as inhibitors; calls by dose curve; tested in HEK293 cells; also: nearly all actives have a fitted effect of over 50% in size
MARV entry inh = inhibitors of Marburg virus binding or cell entry | AID 540276 | Potency, µM (series often up to 37.8 µM), hits mostly inhibitors | 1.8% of 300,000 active | Marburg virus pseudotyped entry inhibition, cell reporter; calls by dose curve; tested in HEK293 cells
CHX counter = counter-screen for Shiga toxin inhibitors: cycloheximide protein synthesis inhibition | AID 2314 | cell reporter, cycloheximide protein synthesis inhibition counterscreen | 12% of 300,000 active | max response, %; in the data active = max response mostly above about 13%, no sharp cut-off; inactive = mostly below about 14%; also: read at 38.3 µM for the half of the compounds with a filed dose
Pf growth 96h = P. falciparum growth inhibition at 96 hour, primary screen for plastid delayed-death inhibitors. P. falciparum luciferase reporter growth, 96 h. Potency, µM (highest dose often 28.7 µM), actives largely listed as inhibitors. 6.9% of 320,000 active. AID 504834
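Infected RBCs, 2% Hct / 0.05% parasitemia final; luciferase-reporter P. falciparum; cpd 96 h, 37 C, 5% CO2; luciferase detection reagent; luminescence.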
Of the large screens only hits and unclear results are named; the others gave an inactive call. Unless noted, calls follow the shape of the dose curve; as a rule, active = well fitted inhibition curve with a large enough effect; inconclusive = small, poorly fitted or top-dose-only effect, or another doubt; inactive = no such curve, though single readings can be large or run the other way.

CC(C)(C)NC(=O)CN(C(=O)CNC(=O)c1cccs1)c1ccccc1F	none
CC1CN(C(=O)c2cc(F)c(F)cc2Cl)CC(C)O1 (configuration not stated)	none (no result: Shiga inhibitor, Pf growth 48h, CHX counter, Pf growth 96h)
c1c2c(cc3sc(N4CCOCC4)nc13)OCO2	Shiga inhibitor 56, Lassa entry inh inconclusive, MARV entry inh inconclusive, CHX counter 43
Cc1ccc(CNC(=O)C2CCC(=O)N(CCc3cccc(F)c3)C2)s1 (configuration not stated)	MARV entry inh inconclusive
COc1cccc(/C=N/NC(=O)c2ccoc2C)c1O	Shiga inhibitor 85.6, Pf growth 48h inconclusive, CHX counter 38.3, Pf growth 96h inconclusive (no result: Lassa entry inh, MARV entry inh)
O=S(=O)(c1ccc(Oc2ccc(Br)cc2F)nc1)N1CCCCC1	MARV entry inh inconclusive, Pf growth 96h inconclusive
COC(=O)c1ccc(OCCCCN(C)Cc2ccccc2)cc1	none (no result: Shiga inhibitor, Lassa entry inh, MARV entry inh)
COc1ccc(CN=Cc2[nH]c3ccc(Br)c(Cl)c3c2O)cc1	Pf growth 48h 3.7µM, Lassa entry inh inconclusive, MARV entry inh inconclusive, Pf growth 96h inconclusive
CC(C)CCN1CCN(Cc2ccon2)CC1CCO (configuration not stated)	none
COc1cc(/C=N\NC(=O)c2cccc(Cl)c2)ccc1Oc1ccc([N+](=O)[O-])cn1	Shiga inhibitor 53.5, Pf growth 48h inconclusive, MARV entry inh inconclusive, CHX counter 17.3
O=C(COc1ccc2cc(Br)ccc2c1)N1CCCC1	Pf growth 96h inconclusive (no result: Lassa entry inh, MARV entry inh)
Cc1ccc(C(=O)NCCSc2ccccc2)cc1S(=O)(=O)Nc1ccccc1	Lassa entry inh inconclusive, MARV entry inh 23µM
COCCCNC(=O)CCn1c(=O)c2ccccc2n(CC(=O)Nc2c(C)cccc2C)c1=O	Pf growth 96h 9.28µM
O=C1c2c(Br)c(Br)c(Br)c(Br)c2C(=O)N1c1ccccn1	none (no result: Lassa entry inh, MARV entry inh)
Cc1nn(CCOc2ccccc2)c(=O)n1-c1ccccc1	Shiga inhibitor 38, MARV entry inh inconclusive, CHX counter 29
CCOC(=O)c1c(NC(=S)Nc2cccc(C)c2)sc2c1CC(C)(C)SC2	Pf growth 48h inconclusive, Pf growth 96h inconclusive
CCCCC1CCC(C(=O)Nc2ccccc2N2CCOCC2)CC1 (configuration not stated)	Pf growth 48h 15µM, Pf growth 96h inconclusive (no result: Shiga inhibitor, Lassa entry inh, CHX counter)
Cc1ccc2c(CC(=O)NC3=NCCS3)coc2c1	Shiga inhibitor 58, CHX counter 29
Cc1cc(S(=O)(=O)c2ccc([N+](=O)[O-])cn2)ccc1Br	Lassa entry inh inconclusive, MARV entry inh 10µM (no result: Shiga inhibitor, Pf growth 48h, CHX counter, Pf growth 96h)
CC(Oc1ccc(Br)cc1)C(=O)N1CCc2ccccc21 (configuration not stated)	Pf growth 48h 1.5µM
N=C1/C(=C\c2ccc(OCc3ccccc3)cc2)C(=O)N=C2SC(N3CCCC3)=NN12	Shiga inhibitor 45, CHX counter 27 (no result: Lassa entry inh, MARV entry inh)
CCCN(Cc1ccccc1)C(=O)Nc1ccc2c(c1)nnn2C	Shiga inhibitor 40, Lassa entry inh 2.6µM, MARV entry inh inconclusive, CHX counter 19
Cc1ccccc1NC(=S)Nc1ccccn1	Shiga inhibitor 52, Pf growth 48h inconclusive, CHX counter 26, Pf growth 96h inconclusive (no result: Lassa entry inh, MARV entry inh)
COc1ccccc1CN1C[C@@H]2C[C@@H](c3[nH]c4c(C)cccc4c3C)N3CCC[C@@]23C1=O	Pf growth 48h 6.6µM, Pf growth 96h 12µM (no result: Lassa entry inh, MARV entry inh)
Cc1ccc(-c2nnc3sc(C4COc5ccccc5O4)nn23)cc1 (configuration not stated)	none (no result: Pf growth 48h)
COc1ccc(OC)c(CN(CCN2CCOCC2)C(=O)Nc2cccc(Cl)c2)c1	none
Cc1nn2c(NCc3ccccn3)c3c(nc2c1-c1ccccc1)CCC3	Pf growth 48h inconclusive, Lassa entry inh inconclusive, MARV entry inh inconclusive, Pf growth 96h 4.7µM
Cc1c(NP(=O)(C(C)(C)C)C(C)(C)C)c(=O)n(-c2ccccc2)n1C	Lassa entry inh inconclusive, MARV entry inh inconclusive
CC(C)Cc1ccc(CN2CCCC(NC(=O)Cn3cnnn3)C2)cc1 (configuration not stated)	MARV entry inh inconclusive, Pf growth 96h inconclusive
CCC12C=C(/C=C/c3ccccc3)C(CC)(C1)C(c1ccccc1)CC2=O (configuration not stated)	none (no result: Shiga inhibitor, Pf growth 48h, Lassa entry inh, CHX counter, Pf growth 96h)
Cc1ccc(CNC(=O)c2cc(-c3cc(C)cc(C)c3O)n[nH]2)cc1	Pf growth 48h inconclusive (no result: Lassa entry inh)
Cc1ccc(C)c(NC(=O)CN(C)C(=O)CSC(C)C(=O)Nc2cc(C)on2)c1 (configuration not stated)	none
CCSc1nc2c(c(=O)[nH]1)C(c1ccc(C)cc1)C1=C(CCCC1=O)N2 (configuration not stated)	none
CCSc1nnc(NC(=O)c2ccco2)s1	Shiga inhibitor 27, CHX counter 23
COC(=O)c1ccc(CN2CCc3ccc(NC(=O)c4ccncc4)cc3C2)cc1	Pf growth 48h inconclusive, MARV entry inh inconclusive
CCOc1ccc2c(c1)C(C)=CC(C)(C)N2S(=O)(=O)c1ccc(NC(C)=O)cc1	Pf growth 48h 6.57µM (no result: Lassa entry inh, MARV entry inh)
COCCN(CC1CCCN(C2Cc3ccccc3C2)C1)C(=O)CCC(F)(F)F (configuration not stated)	Pf growth 96h 0.41µM (no result: Lassa entry inh, MARV entry inh)
N#CC1=C(N)Oc2cc(N)ccc2C1c1ccc(F)cc1F (configuration not stated)	MARV entry inh inconclusive, Pf growth 96h 5.9µM
CC(C)CN1CCC(=O)N(CCOc2ccccc2)CC1	Shiga inhibitor 27.8, CHX counter 27.8 (no result: Lassa entry inh, MARV entry inh)
O=C1C(NS(=O)(=O)c2ccc(Br)cc2)=C(N2CCCCC2)C(=O)c2ccccc21	Pf growth 48h 12µM, Pf growth 96h 9.3µM (no result: Lassa entry inh, MARV entry inh)
O=C(NCc1ccc(OC(F)(F)F)cc1)C1CC(c2ccccc2[N+](=O)[O-])=NO1 (configuration not stated)	none (no result: Lassa entry inh)
Cc1nn(CC(=O)N2CCOCC2)c(=O)c2c1sc1ccccc12	MARV entry inh inconclusive, Pf growth 96h inconclusive
NC(=S)N/N=C/c1ccccc1[N+](=O)[O-]	Pf growth 96h inconclusive
COc1ccc(CCn2c(=N)c(C(=O)NCCN3CCOCC3)cc3c(=O)n4cccc(C)c4nc32)cc1OC	Pf growth 48h 0.74µM, Pf growth 96h 0.41µM (no result: Lassa entry inh, MARV entry inh)
CCOc1cc(-n2cnnn2)c(OCC)cc1NC(=O)c1cnccn1	Pf growth 96h 5.2µM
O=C(Nc1cc(N2CCOCC2)ncn1)c1ccccc1	CHX counter 16
C/C(=N\N=C(N)N)c1cccc(Cl)c1	Pf growth 48h inconclusive, Pf growth 96h inconclusive
COc1ccc(OC)c(NC(=O)C2CCCN2C(=O)OCc2ccccc2)c1 (configuration not stated)	Pf growth 48h 13µM
N#CC1=C(N)Oc2cc(N)ccc2C1c1ccc(Cl)cc1 (configuration not stated)	Lassa entry inh inconclusive, MARV entry inh inconclusive, Pf growth 96h inconclusive
CCNc1nc(OC)nc(Oc2ccc(=O)[nH]n2)n1	none (no result: Shiga inhibitor, Pf growth 48h, CHX counter, Pf growth 96h)
